# High-throughput results (PubChem BioAssay)
# AID923 – qHTS Assay for Allosteric/Competitive Inhibitors of Caspase-1: Spectroscopic Profiling in AFC Spectral Region. Potency, µM (highest dose often 57.5 µM), for inactives: at the highest dose fluorescence increase, usual class: activators. AID 923, 2007. 1.1% of 75,000 active. compound fluorescence, AFC spectral region (405/520 nm); note: potency is the fitted concentration of half-maximal effect; 0% is about no effect
#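 Baseline compound fluorescence (AFC region, 405 nm ex/520 nm em) taken from the intercept of kinetic reads with 50 nM caspase-1 and 5 uM Ac-WEHD-AFC; normalized to an on-plate AFC standard curve; compounds titrated up to 57 uM.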
# A350 fluor – A350 region autofluorescence; Compound autofluorescence, 340/450 nm, Alexa 350 dye-equivalents; active compounds read high; max dye-equivalent concentration, M; 11% of 59,000 active; AID 590; in the data active = max dye-equivalent concentration above about 10 nM; inconclusive = mostly about 1.1 nM to 9.6 nM
# USP2a inh – USP2a (human) protease inhibition; O75604; USP2a enzymatic assay, qHTS inhibition; Potency, µM (top dose mostly 38.3 µM), for the others: top-dose activity change, negative = inhibition, most hits filed as inhibitors; 0.1% of 60,000 active; AID 927; note: potency is the fitted concentration of half-maximal effect; nearly all actives have a fitted effect of over 60% in size
# Target sequence (O75604 whole entry, looked up): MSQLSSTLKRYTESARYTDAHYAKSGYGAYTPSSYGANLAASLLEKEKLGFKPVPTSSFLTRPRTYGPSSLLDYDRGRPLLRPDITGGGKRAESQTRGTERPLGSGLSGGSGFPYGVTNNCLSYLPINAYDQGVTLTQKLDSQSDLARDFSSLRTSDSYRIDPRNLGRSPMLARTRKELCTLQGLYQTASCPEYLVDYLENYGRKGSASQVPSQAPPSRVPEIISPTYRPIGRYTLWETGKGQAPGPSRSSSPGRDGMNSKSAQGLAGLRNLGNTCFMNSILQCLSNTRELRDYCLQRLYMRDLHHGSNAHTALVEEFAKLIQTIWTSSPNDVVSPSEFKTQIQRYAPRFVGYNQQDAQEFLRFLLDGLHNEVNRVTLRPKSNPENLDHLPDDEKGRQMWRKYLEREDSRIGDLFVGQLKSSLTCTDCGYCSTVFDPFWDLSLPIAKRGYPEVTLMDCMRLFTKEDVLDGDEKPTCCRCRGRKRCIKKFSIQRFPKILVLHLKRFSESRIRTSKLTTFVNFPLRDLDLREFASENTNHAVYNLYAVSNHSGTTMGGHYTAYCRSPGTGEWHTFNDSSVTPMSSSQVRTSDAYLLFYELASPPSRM
#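 Inhibition is measured in a cell-free coupled assay with 20 nM USP2 core, 20 nM Ub-PLA2 and 20 uM NBD C6-HPC, 2.5 h incubation. Activity normalized to NEM control.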
# 4-MU autofl – compounds fluorescent in 4-MU spectral region; compound autofluorescence, 340/450 nm, 4-MU equivalents; active compounds read high; 11% of 59,000 active; max dye-equivalent concentration, M; in the data active = max dye-equivalent concentration above about 10 nM; inconclusive = mostly about 1.1 nM to 9.6 nM
#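 Intrinsic fluorescence at 340/450 nm (ex/em) was read after 15 min at room temperature in pH 8.0, 100 mM Tris. Each compound concentration expressed as 4-MU-equivalent concentration from a six-point 4-MU standard series on each plate.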
# HADH2 inh – blocks human hydroxyacyl-CoA dehydrogenase type II | Q99714 | recombinant HADH2, NADH fluorescence, beta-hydroxybutyryl-CoA | Potency, µM (highest dose often 57.1 µM), for inactives: at the highest dose activity change, negative = inhibition, actives largely listed as inhibitors | 3.4% of 73,000 active; note: potency is the fitted concentration of half-maximal effect; % is set by controls: 0 for no effect and ±100 for the full control effect; nearly all actives have a fitted effect of over 60% in size
#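 Activity measured as NADH fluorescence gain (360/450 nm), taken as the change between first and last reads of a 4-min kinetic run. Conditions: pH 9.0 Tris buffer, 20 nM E. coli-expressed His-tagged enzyme, 1 mM NAD+, 90 uM beta-hydroxybutyryl-CoA; 15-min compound preincubation.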
# HSD17B inhib – HSD17B dehydrogenase inhibition. Q99714. recombinant HSD17B10, NADH fluorescence kinetic. Potency, µM (titrated, usually from 57.1 µM), without a hit: at the highest dose activity change, negative = inhibition, most hits filed as inhibitors. 7.6% of 75,000 active;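 note: the protocol describes HADH2 (HSD17B10) and not the HSD17B4 of the title; potency is the fitted concentration of half-maximal effect; % is set by controls: 0 for no effect and ±100 for the full control effect; nearly all actives have a fitted effect of over 70% in size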
#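 20 nM HADH2, pH 9.0 Tris/Tween; cpd preinc 15 min RT; start w/ 1 mM NAD+ + 90 uM b-hydroxybutyryl-CoA; kinetic fluor ex360/em450 q30s x 4 min; delta last-first.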
# * hit, by the source's call; i = inactive; ? = inconclusive; nt = no result shown; [ ] = remark or other dose. A selection: hits, their analogues and other compounds. The true share with any hit is near 13%. Unless noted, calls come from the whole dose curve; as a rule, active = well fitted curve in the direction sought with a large enough effect; inconclusive = small, poorly fitted or top-dose-only effect, or another doubt; inactive = no such curve, though single readings can be large; an effect the other way counts as inactive or inconclusive.
SMILES,AID923,A350 fluor,USP2a inh,4-MU autofl,HADH2 inh,HSD17B inhib
CCOC(=O)c1c(NC(=O)OC)sc2c1CCC2,-0.2%,i,-6.8%,i,-19.8%,-11.3%
Cn1cccc1C(=O)NC(=O)CSc1cccc[n+]1[O-],0.6%,i,8.9%,i,-8.3%,-3.0%
Cc1n[nH]c(C)c1S(=O)(=O)N1CCN(c2ccccn2)CC1,-1.2%,i,3.6%,i,2.9%,25.1µM*
COCCn1c(=O)c(CCc2ccccc2)nc2cnc(Oc3ccc(OC)cc3)nc21,2.8%,i,85.8%,i,3.3%,2.9%
COc1cccc(OC)c1C(=O)N1CCN(c2ccccn2)CC1,0.9%,i,1.8%,i,?,39.8µM*
COC(=O)c1c(NC(=O)CC2NCCNC2=O)sc2c1CCCC2 (configuration not stated),-0.3%,?,2.9%,i,-3.6%,-17.8%
CCOc1ccc(-c2cc(C(=O)N3CCN(c4ccccn4)CC3)c3ccccc3n2)cc1,-0.7%,?,35.6%,1.31e-08M*,?,-141.2%
NC[C@H]1O[C@@H](n2cnc3c(=O)[nH]c(N)nc32)[C@@H](O)[C@@H]1O,0.7%[11.5 µM],i,nt,i,-1.1%[11.4 µM],2.3%[11.4 µM]
O=C(O)c1ccc(Cl)c(NC(=O)C2CCCN2S(=O)(=O)c2cccc3nsnc23)c1 (configuration not stated),-0.2%,3.47e-08M*,-3.6%,3.19e-08M*,-10.2%,-4.5%
O=C(NCc1ccc2c(c1)OCO2)c1cc2ncc(Br)cn2n1,-1.6%,?,-2.7%,?,-10.0%,31.6µM*
CCOC(=O)N1CCC(NC(=O)c2cc(C)c3c(C)nn(-c4ccccc4)c3n2)CC1,0.9%,1.62e-07M*,9.1%,1.45e-07M*,230.6%,11.6%
Cc1cnc(C(=O)Nc2cccc3cccnc23)cn1,0.7%,3.11e-07M*,5.0%,1.92e-07M*,10.1%,-16.1%
O=C(O)c1cc(-c2ccco2)nc2ccc(Br)cc12,4.1%,1.54e-07M*,2.4%,1.4e-07M*,12.6µM*,15.8µM*
CCC1=C(OC(=O)N(CC)CC)N2C(=O)OC(=NCCc3c[nH]c4ccccc34)[C@]2(Cc2ccccc2)[C@H]2C1=CC[C@H]1C(=O)N(CC)C(=O)[C@H]12,0.6%,nt,nt,nt,nt,-4.1%
Clc1ccc2nc3ccccn3c2c1,-0.9%,4.73e-06M*,2.0%,3.4e-06M*,?,31.6µM*
COC(=O)CSc1nc2cc(C)ccc2cc1C#N,-0.7%,1.09e-08M*,8.3%,?,-3.2%,?
COC(=O)NC(c1ccco1)C(C(C)=O)C(=O)OC (configuration not stated),1.3%[11.5 µM],nt,nt,nt,-5.8%[11.4 µM],-0.6%[11.4 µM]
CC1=Nc2ncnn2C(c2ccccc2)/C1=N\O (configuration not stated),2.6%,1.62e-08M*,-10.7%,1.39e-08M*,-12.9%,-12.0%
CCN(CC)CCNC(=O)CS(=O)Cc1nc(-c2ccc(C)cc2)oc1C (configuration not stated),-0.2%,i,2.8%,i,-0.3%,-1.0%
C=Cc1cccc(NC(=O)COc2ccccc2)c1,-0.8%,i,0.5%,i,10.2%,-5.9%
c1ccc(CNc2nc(-c3ccc4c(c3)OCO4)nc3ccccc23)cc1,4.0%,i,?,i,?,?
CC1CCc2c(sc(NC(=O)c3noc4c3CCCC4)c2C(N)=O)C1 (configuration not stated),-0.4%,1.24e-07M*,12.9%,6.19e-08M*,-0.2%,-3.2%
CC(C)C1=C[C@@]23CC[C@@H]4[C@](C)(CCC[C@@]4(C)C(=O)O)[C@@H]2C[C@@H]1[C@@H](C(=O)O)[C@@H]3C(=O)O,0.1%[11.5 µM],i,nt,i,-6.2%[11.4 µM],7.1%[11.4 µM]
CCN1CCC[C@@H]1CNC(=O)c1c(OC)ccc(I)c1O,nt,i,nt,i,9.9%,nt
COc1ccc(S(=O)(=O)N2CCN(c3ccccn3)CC2)cc1OC,-3.5%,i,4.0%,i,-1.4%,25.1µM*
Cc1c(C(=O)NCc2ccc3c(c2)OCO3)oc2ccccc12,-1.0%,nt,-5.1%,nt,-4.7%,-7.5%
NS(=O)(=O)c1ccc(N=C2C(=O)Nc3ccccc32)cc1,2.2%[11.5 µM],5.36e-08M*,nt,4.86e-08M*,20.4%[11.4 µM],1.7%[11.4 µM]
Cc1cc(C)cc(NC(=O)C2CCN(S(=O)(=O)c3c(C)n[nH]c3C)CC2)c1,-2.3%,1.25e-08M*,24.7%,?,0.8%,2.5%
C=CCSC[C@@H]1Nc2cc(Cl)c(S(N)(=O)=O)cc2S(=O)(=O)N1,0.5%[25.7 µM],?,0.4%[17.1 µM],?,4.9%[25.6 µM],2.2%[25.6 µM]
